DUX4 inh – blocks DUX4-driven transcriptional activation; 293T-iDUX4 ZSCAN4-Gaussia luciferase reporter, 24 h; stronger effect = lower value; activity change, negative = inhibition, % (concentration not given with the values); 0.8% of 37,000 active;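 active = mean inhibition of at least 10% in the main channel, exceeding the control channel by a set limit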;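 also: 0% = median of neutral control wells and -100% = median of positive control wells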
Numbers without * were called inactive; ! = a repeat was not active. The sample as a whole holds a higher share of hits than the screen did.

SMILES | DUX4 inh
CC(C)CC#Cc1ccc([C@@H]2[C@H](CO)N3CCCCN(S(=O)(=O)c4ccc(F)cc4)C[C@@H]23)cc1 | 1
COc1ccc2c3c(n(C)c2c1)[C@@H](CO)N(CC1CC1)CC31CCN(C(C)=O)CC1 | 13
C[C@H]1CN([C@@H](C)CO)C(=O)c2c(c3ccccc3n2C)-c2ccccc2CO[C@@H]1CN(C)C | -8
COc1ccccc1CN1CC[C@@H]2[C@H]1c1cc(C3=CCCCC3)ccc1N[C@@H]2CO | -10
O=C(NCC1CC1)[C@@H]1[C@@H](CO)[C@@H]2Cn3c(ccc(-c4cccc(F)c4)c3=O)[C@@H]2N1CC1CC1 | -2
O=C(C[C@H]1CC[C@@H]2[C@H](COC[C@H](O)CN2Cc2cccc(Cl)c2)O1)NCC1CCCCC1 | -6
O=C(N[C@@H]1CC[C@H](CCNS(=O)(=O)c2ccc(F)cc2)O[C@@H]1CO)C1CCC1 | -3
COc1cccc(CN2C[C@@H]3N[C@H](C2)C3c2ccc(-c3ccccc3F)cc2)c1 (some centres undefined) | -19*!
CO[C@@H]1CN(C)C(=O)c2cc(NC(=O)Nc3ccccc3Cl)ccc2OC[C@@H](C)N(C)C[C@H]1C | -5
O=C(Cc1ccccc1)N1CC[C@@H]2[C@H](CO)Nc3ccc(C#Cc4cccc(F)c4)cc3[C@@H]21 | -19*
C[C@@H]1CN([C@H](C)CO)C(=O)c2c(c3ccccc3n2C)-c2ccccc2CO[C@@H]1CN(C)Cc1cccc2c1OCCCO2 | -6
COc1ccccc1C#Cc1ccc2c(c1)[C@@H]1[C@@H](CCN1C(=O)c1ccncc1)[C@@H](CO)N2 | -9
CNC[C@@H]1OCCCC[C@H](C)Oc2ccc(NS(=O)(=O)c3ccc(F)cc3)cc2C(=O)N([C@H](C)CO)C[C@@H]1C | 0
CC=Cc1ccc2n(c1=O)C[C@@H]1[C@@H](CO)[C@H](C(=O)NCCC)N(CC3CCOCC3)[C@H]21 (mixture of isomers) | 10
COc1ccc2c3c(n(C)c2c1)[C@@H](CO)N(C(=O)c1ccc(F)cc1)CC31CN(C(C)=O)C1 | 17
COc1ccc2c3c(n(C)c2c1)[C@@H](CO)N(C(=O)CN(C)C)CC31CN(C(=O)NC(C)C)C1 | 0
CC=Cc1ccc2n(c1=O)C[C@H]1[C@H](CO)[C@@H](C(=O)NCC3CC3)[C@@H]2N1C(=O)C1CC1 (mixture of isomers) | -3
C/C=C/c1ccc([C@@H]2[C@@H](CO)N3CCCCN(S(=O)(=O)c4ccc(F)cc4)C[C@@H]23)cc1 | -3
COc1ccc2c3c(n(C)c2c1)[C@@H](CO)N(CC1CC1)CC31CCN(C(=O)CC2CC2)CC1 | -2
O=S(=O)(c1ccccc1F)N1C[C@@H]2N[C@H](C1)C2c1ccc(-c2cncnc2)cc1 (some centres undefined) | -14*
CCCC(=O)N1CCC2(CC1)CN(Cc1nccs1)[C@H](CO)c1[nH]c3cc(OC)ccc3c12 | -1
Cc1ccc(-c2ccc(C3[C@@H]4CN(Cc5ccccc5)C[C@H]3N4)cc2)cc1 (some centres undefined) | 6
O=C(CN1CCOCC1)N1C[C@@H]2N[C@H](C1)C2c1ccc(/C=C/c2ccccc2)cc1 (some centres undefined) | -5
CN1c2ccc(-c3ccccc3)cc2[C@@H]2[C@@H](CCN2C(=O)Cc2cccnc2)[C@@H]1CO | 10
COc1ccc(C#Cc2ccc([C@H]3[C@@H](CO)N4CCCCN(C)C[C@@H]34)cc2)cc1 | -1
SMILES | DUX4 inh
COCC(=O)Nc1ccc2c(c1)C(=O)N(C)[C@H]1CC[C@@H](CC(=O)NCC3CC3)O[C@H]1CO2 | -2
COc1ccc2c3c(n(C)c2c1)[C@H](CO)N(C)CC31CN(C(=O)C2CCC2)C1 | 23
CCCC#Cc1ccc([C@H]2[C@H]3CN(Cc4ccncc4)CCCCN3[C@H]2CO)cc1 | -9
COc1ccccc1CNC(=O)C[C@@H]1CC[C@H]2[C@@H](COC[C@@H](O)CN2C(=O)Nc2ccc(Cl)cc2)O1 | 3
N#C[C@@H]1[C@H](c2ccccc2)[C@@H](CO)N1C(=O)CN1CCOCC1 | 2
Fc1ccc(-c2ccc(C3[C@@H]4CN(Cc5cccc(F)c5)C[C@H]3N4)cc2)cc1 (some centres undefined) | -36*!
COc1cccc(S(=O)(=O)N2CCCCN3[C@@H](CO)[C@@H](c4ccc(C#CC5CC5)cc4)[C@@H]3C2)c1 | 6
CCC(=O)N1CC2(C1)[C@H](c1ccccc1)[C@@H](CO)N2CCC(F)(F)F | -5
COc1ccc(C#Cc2ccc([C@@H]3[C@H](CO)N4CCCCN(C)C[C@@H]34)cc2)cc1 | -24*
C[C@H]1CN([C@@H](C)CO)C(=O)c2c(c3ccccc3n2C)-c2ccccc2CO[C@@H]1CN(C)Cc1ccc(-c2ccccc2)cc1 | -41*
CCCC#Cc1ccc([C@@H]2[C@H](CO)N3CCCCN(S(=O)(=O)Cc4ccccc4)C[C@@H]23)cc1 | -9
O=C(CN1CCOCC1)N1CCCCN2[C@H](CO)[C@H](c3ccc(/C=C/c4ccccc4)cc3)[C@H]2C1 | 5
O=S(=O)(c1ccccc1)N1[C@@H]2CNC[C@H]1C2c1ccc(-c2cccnc2)cc1 (some centres undefined) | -11*!
O=C(Cc1ccncc1)N1C[C@@H]2N[C@H](C1)C2c1ccc(/C=C/c2ccccc2)cc1 (some centres undefined) | -28*!
COc1ccc2c3c([nH]c2c1)[C@H](CO)N(Cc1ccc(Cl)cc1)CC31CN(S(C)(=O)=O)C1 | -45*
Fc1ccccc1-c1ccc(C2[C@@H]3CN(Cc4ccccn4)C[C@H]2N3)cc1 (some centres undefined) | -22*!
O=C(CN1CCOCC1)N[C@@H]1CC[C@@H](CCn2cc(C3CC3)nn2)O[C@@H]1CO | 1
COc1ccc(C#Cc2ccc3c(c2)[C@@H]2[C@@H](CCN2C(=O)c2ccccc2F)[C@H](CO)N3)cc1 | 14
OC[C@@H]1Nc2ccc(C#Cc3cccc(F)c3)cc2[C@H]2NCC[C@@H]12 | 7
CCCC(=O)N1CCC2(CC1)CN(Cc1ccc(Cl)cc1)[C@H](CO)c1[nH]c3cc(OC)ccc3c12 | -63*
CCNC(=O)C[C@@H]1CC[C@@H]2[C@H](COC[C@H](O)CN2Cc2ccncc2)O1 | 9
COCC(=O)N1[C@H](C#N)[C@@H](c2ccccc2C2=CCCCC2)[C@H]1CO | 10
O=C(C1CCOCC1)N1CC2(C1)[C@H](c1ccccc1)[C@@H](CO)N2Cc1ccc(Cl)cc1 | -3
CCNC(=O)[C@H]1[C@H](CO)[C@H]2Cn3c(ccc(C4=CCCCC4)c3=O)[C@H]2N1Cc1ccc2c(c1)OCO2 | -3
CN1CCCCN2[C@H](C1)[C@H](c1ccc(C#Cc3ccccc3F)cc1)[C@@H]2CO | -6
COc1ccccc1S(=O)(=O)N[C@H]1C=C[C@H](CC(=O)N2CCOCC2)O[C@@H]1CO | -1
Cc1ccc(CN2CC(=O)N3[C@H](C2)[C@H](c2ccc(-c4ccccc4F)cc2)[C@@H]3CO)cc1 | 2
C[C@H](CO)N1C[C@H](C)[C@@H](CN(C)Cc2ccncc2)OCc2ccccc2-c2c(n(C)c3ccccc23)C1=O | 11
OC[C@@H]1[C@@H](c2ccc(-c3cccc(F)c3)cc2)[C@H]2CN(Cc3cncnc3)CCCCN12 | 4
CO[C@H]1CN(C)C(=O)c2cc(C#N)ccc2OCC[C@H]2CC[C@@H](OC)[C@@H](CN(C)C(=O)[C@@H]1C)O2 | 0

High-throughput results from PubChem BioAssay.
